# Data published in PubChem BioAssay.
# The list shows a part of the results. Activity calls are given as the source filed them.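 How the source made its calls, unless noted: active means at 20 µM dose, 40% or more inhibition averaged across four replicates; inactive means the rest.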
# Experiments:
# [1] = inhibition of PEG-3 promoter luciferase signal – cell-based, HeLa, luciferase reporter, single concentration, confirmation (AID 602417); settings: HeLa PEG-Prom luciferase reporter, luminescence, overnight; at 20 µM; stronger effect = higher value
# [2] = NF-kB reporter suppression in CF airway cells – cell-based, GFP fluorescence, single concentration, confirmation (AID 602472; in the data active means inhibition above about 40%;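 further: stimulus PAF is a Pseudomonas aeruginosa filtrate and not platelet activating factor; plate controls were DMSO wells with stimulus for no effect and unstimulated DMSO wells for full effect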); settings: KKLEB CF airway cells, PAF-induced NF-kB-GFP fluorescence, overnight; at 5 µM; stronger effect = higher value
# PEG-3 [3] = target: PEG-3 (UniProt Q6IN02); experiment: inhibition of PEG-3 promoter-driven reporter – cell-based, HeLa, luciferase, CREF/GAPDH counter-screen panel, dose response (AID 624167); settings: CREF/GAPDH counter-screens; HeLa PEG-Prom luciferase reporter, overnight, run 1, dose range 1, at 100 µM (top of the series) unless noted
# PEG-3 [4] = target: PEG-3 (UniProt Q6IN02); experiment: as above; settings: CREF/GAPDH counter-screens; HeLa PEG-Prom luciferase reporter, overnight, run 2, dose range 1, at 100 µM (top of the series) unless noted
# [5] = target: Tumor necrosis factor receptor superfamily member 10B (Homo sapiens) (UniProt O14763); experiment: viability loss of caspase-8 NB7 cells with TRAIL – with/without TRAIL, luminescence panel, confirmation (AID 651596; in the data active means activity above about 50%); settings: NB7 neuroblastoma + caspase-8, TRAIL sensitization, NB7 Caspase-8, with TRAIL, mean of runs, at 10 µM, stronger effect = higher value
# [6] = as above; settings: NB7 neuroblastoma + caspase-8, without TRAIL, NB7 Caspase-8, without TRAIL, mean of runs, at 10 µM
# [7] = target: COP9 signalosome complex subunit 5 (Homo sapiens) (UniProt Q92905); experiment: blockers of CSN-driven cullin deneddylation – biochemical, fluorescence polarization, single concentration, SCF-Nedd8OG substrate, confirmation (AID 720654; in the data active means inhibition above about 50%;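 further: 0% = DMSO with enzyme and 100% = no enzyme wells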); settings: Csn5 deneddylation of SCF-Nedd8OG, 90 min, at 16.6 µM, stronger effect = higher value
# [8] = target: 72 kDa type IV collagenase (Homo sapiens) (UniProt P08253); experiment: human MMP-2 inhibitors, single-point check – biochemical, fluorescence, single concentration, counter-screen for CSN deneddylation inhibitor project, confirmation (AID 720655;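 active means corrected plate-normalized z-score of 5 or more, or -5 or less, or inhibition of 15% or more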;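 further: plate controls were DMSO wells with enzyme for no effect and buffer wells lacking MMP-2 for full effect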); settings: recombinant MMP-2, FRET substrate fluorescence, 60 min; at 16.6 µM
# Prothrombin (Bos taurus) = Prothrombin (Bos taurus) (UniProt P00735); experiment: thrombin cleavage blockers, FP readout – biochemical, fluorescence polarization, single concentration, counter-screen for CSN deneddylation inhibitor project, confirmation (AID 720656;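 active means inhibition at or above a set limit, with a fluorescence interference ratio between 0.5 and a set maximum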); settings: bovine thrombin cleavage of Ub4-pepOG, at 16.6 µM, stronger effect = higher value
# Rat fibroblasts (CREF) [9] = experiment: inhibition of PEG-3 promoter-driven reporter – cell-based, HeLa, luciferase, CREF/GAPDH counter-screen panel, dose response (AID 624167); settings: CREF/GAPDH counter-screens; run 1, dose range 1, at 100 µM (top of the series)
# Rat fibroblasts (CREF) [10] = experiment: as above; settings: CREF/GAPDH counter-screens; run 2, dose range 1, at 100 µM (top of the series)
# [11] = HIF-2a driven luciferase blockers, single dose – luminescence, 786-0 RCC cells, confirmation (AID 651580;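 active means mean inhibition across four replicates of at least 40 percent at the single tested concentration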); settings: HIF-2a luciferase reporter luminescence, overnight, at 18.8 µM, stronger effect = higher value
# [12] = HIF-1a luciferase reporter signal reduction – MiaPaCa-2 cells, single concentration, counter-screen for HIF-2a inhibitor project, confirmation (AID 651589;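 active means mean inhibition of the reporter signal across four replicates at the single tested dose of 50% or more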); settings: MiaPaCa-2 HIF-1a luciferase reporter, desferoxamine, overnight; at 18.8 µM; stronger effect = higher value
# Chain of PEG-3 (Q6IN02 whole entry, looked up): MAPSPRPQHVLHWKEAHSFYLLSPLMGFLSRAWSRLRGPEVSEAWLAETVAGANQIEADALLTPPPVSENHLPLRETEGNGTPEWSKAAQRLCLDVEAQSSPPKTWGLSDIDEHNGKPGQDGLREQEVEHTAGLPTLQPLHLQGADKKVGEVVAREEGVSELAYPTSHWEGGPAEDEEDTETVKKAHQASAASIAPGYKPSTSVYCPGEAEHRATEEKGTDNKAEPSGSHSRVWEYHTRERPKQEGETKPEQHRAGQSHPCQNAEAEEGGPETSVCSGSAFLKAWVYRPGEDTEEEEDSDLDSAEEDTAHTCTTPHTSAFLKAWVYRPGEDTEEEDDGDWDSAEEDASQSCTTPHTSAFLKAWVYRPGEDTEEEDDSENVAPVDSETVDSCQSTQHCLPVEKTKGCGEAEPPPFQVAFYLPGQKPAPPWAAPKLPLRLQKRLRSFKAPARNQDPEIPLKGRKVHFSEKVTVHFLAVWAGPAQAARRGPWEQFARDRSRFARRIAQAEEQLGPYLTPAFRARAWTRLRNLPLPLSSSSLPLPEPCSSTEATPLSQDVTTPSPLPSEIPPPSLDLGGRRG
# Chain of COP9 signalosome complex subunit 5 (Homo sapiens) (Q92905 whole entry, looked up, one chain of several): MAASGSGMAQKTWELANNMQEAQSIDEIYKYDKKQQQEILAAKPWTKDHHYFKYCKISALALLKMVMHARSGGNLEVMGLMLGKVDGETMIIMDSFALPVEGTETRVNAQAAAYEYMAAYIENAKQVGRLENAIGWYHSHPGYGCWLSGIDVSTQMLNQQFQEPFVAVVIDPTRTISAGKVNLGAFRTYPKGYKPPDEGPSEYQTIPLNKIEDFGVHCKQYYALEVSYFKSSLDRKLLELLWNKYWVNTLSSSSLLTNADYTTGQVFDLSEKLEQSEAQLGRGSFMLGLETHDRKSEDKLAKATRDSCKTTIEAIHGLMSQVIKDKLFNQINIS
# Chain of Tumor necrosis factor receptor superfamily member 10B (Homo sapiens) (O14763 whole entry, looked up): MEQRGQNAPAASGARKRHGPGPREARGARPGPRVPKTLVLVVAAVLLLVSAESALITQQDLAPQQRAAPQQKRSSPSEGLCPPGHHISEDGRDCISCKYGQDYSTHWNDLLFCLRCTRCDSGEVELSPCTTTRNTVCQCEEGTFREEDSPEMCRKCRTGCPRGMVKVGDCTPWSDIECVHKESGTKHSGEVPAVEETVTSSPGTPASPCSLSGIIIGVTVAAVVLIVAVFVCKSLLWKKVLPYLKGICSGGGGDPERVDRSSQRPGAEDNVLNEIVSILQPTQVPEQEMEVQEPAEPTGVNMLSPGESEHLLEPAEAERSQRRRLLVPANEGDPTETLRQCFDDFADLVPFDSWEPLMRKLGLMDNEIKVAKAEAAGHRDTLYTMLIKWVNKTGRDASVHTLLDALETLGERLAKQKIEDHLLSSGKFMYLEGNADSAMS
# Chain of 72 kDa type IV collagenase (Homo sapiens) (P08253 whole entry, looked up): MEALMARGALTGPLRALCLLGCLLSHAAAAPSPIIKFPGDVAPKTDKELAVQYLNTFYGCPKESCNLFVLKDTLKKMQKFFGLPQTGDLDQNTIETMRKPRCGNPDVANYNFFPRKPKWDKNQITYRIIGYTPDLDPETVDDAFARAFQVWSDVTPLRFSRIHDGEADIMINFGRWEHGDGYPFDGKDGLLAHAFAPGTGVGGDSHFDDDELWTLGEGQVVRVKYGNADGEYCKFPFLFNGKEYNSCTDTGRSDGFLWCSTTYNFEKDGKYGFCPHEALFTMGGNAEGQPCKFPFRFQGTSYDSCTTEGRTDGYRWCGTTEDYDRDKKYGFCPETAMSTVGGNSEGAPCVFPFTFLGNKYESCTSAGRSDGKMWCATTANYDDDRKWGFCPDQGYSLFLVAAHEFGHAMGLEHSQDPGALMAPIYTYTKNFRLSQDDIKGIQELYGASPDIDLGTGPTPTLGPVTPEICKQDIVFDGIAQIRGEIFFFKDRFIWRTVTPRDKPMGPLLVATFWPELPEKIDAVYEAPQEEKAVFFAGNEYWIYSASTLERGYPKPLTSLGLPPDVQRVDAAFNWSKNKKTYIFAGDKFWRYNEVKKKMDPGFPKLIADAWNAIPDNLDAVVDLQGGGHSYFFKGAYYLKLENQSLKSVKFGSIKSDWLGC
# Chain of Prothrombin (Bos taurus) (P00735 whole entry, looked up): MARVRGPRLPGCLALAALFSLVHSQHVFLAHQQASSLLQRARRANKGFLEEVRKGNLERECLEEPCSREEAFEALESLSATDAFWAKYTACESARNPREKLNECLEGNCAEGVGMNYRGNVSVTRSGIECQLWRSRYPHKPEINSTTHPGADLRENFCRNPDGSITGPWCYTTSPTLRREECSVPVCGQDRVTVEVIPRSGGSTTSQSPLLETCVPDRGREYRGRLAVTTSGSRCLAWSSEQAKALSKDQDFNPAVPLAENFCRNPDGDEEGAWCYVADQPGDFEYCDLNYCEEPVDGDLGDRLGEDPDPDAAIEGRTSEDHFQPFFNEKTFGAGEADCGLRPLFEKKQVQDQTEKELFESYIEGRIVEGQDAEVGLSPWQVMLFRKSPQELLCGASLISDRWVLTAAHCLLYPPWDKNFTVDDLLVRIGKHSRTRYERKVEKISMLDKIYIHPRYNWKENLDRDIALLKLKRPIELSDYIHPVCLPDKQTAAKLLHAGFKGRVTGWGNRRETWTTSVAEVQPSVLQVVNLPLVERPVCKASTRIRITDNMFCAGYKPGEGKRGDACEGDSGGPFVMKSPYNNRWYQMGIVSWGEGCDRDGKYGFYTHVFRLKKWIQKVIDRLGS
smiles,measurement,setting,value
CC(C)CN(C(=O)COC(=O)c1ccc2ccccc2c1)c1c(N)n(Cc2ccccc2)c(=O)[nH]c1=O,inhibition,[1],34.1% (inactive)
Clc1ccc2c(c1)C1=C(C(c3ccncc3)O2)C(c2ccc(Br)cc2)n2ncnc2N1 (configuration not stated),inhibition,[2],50% (active)
NS(=O)(=O)c1ccc(N=Nc2c(O)[nH]c3ccc(Br)cc23)cc1,inhibition,[1],0.42% (inactive)
Cc1ccc(Cc2c(-c3ccco3)nc3ccc(Cl)cn23)cc1,inhibition,[2],-82.3% (inactive)
COc1ccc(-c2cc(C(=O)N(C)Cc3ccc(OC)c(OC)c3OC)c3ccccc3n2)cc1OC,inhibition,[1],60.4% (active)
same,inhibition,PEG-3 [3],68.7%
same,inhibition,PEG-3 [4],72.5%
Cc1c(C(=O)Nc2cccc(Cl)c2)cn2c(nc3ccccc32)c1C#N,inhibition,[1],10.5% (inactive)
CCOc1ccc2nc(N(CCCN(C)C)C(=O)c3ccc(C(=O)c4ccccc4)cc3)sc2c1,inhibition,[1],97.7% (active)
same,inhibition,PEG-3 [3],102%
same,inhibition,PEG-3 [4],101%
same,activity,[5],87.4%
same,activity,[6],98.2%
C=CC[C@@H](CC(=O)N[C@@H](CO)Cc1ccccc1)C(=O)N[C@H](COC(=O)[C@H](CC=C)CC(=O)OC(C)(C)C)Cc1ccccc1,inhibition,[1],6.88% (inactive)
COc1ccc2c(c1)c(=Cc1ccc(N(C)C)cc1)c1cc(-c3ccccc3)[n+](C)n12,inhibition,[1],97.8% (active)
same,inhibition,[7],65% (active)
same,inhibition,[8],81.7% (active)
same,inhibition,Prothrombin (Bos taurus),67.8% (active)
same,inhibition,PEG-3 [3],102%
same,inhibition,PEG-3 [4],102%
same,inhibition,Rat fibroblasts (CREF) [9],99.5%
same,inhibition,Rat fibroblasts (CREF) [10],100%
CCN1CCN(c2nc(Nc3cc(OC)ccc3OC)nc(Nc3cc(OC)ccc3OC)n2)CC1,inhibition,[1],70% (active)
same,inhibition,PEG-3 [3],47.9%
same,inhibition,PEG-3 [4],53.1%
CCCCNc1c(-c2cccc(Sc3ccc(OC)cc3)c2)nc2ccccn12,inhibition,[1],95.6% (active)
same,inhibition,PEG-3 [3],94.7%
same,inhibition,PEG-3 [4],81.9%
CCCc1nc2c(c(=O)c3ccccc3n2C)c(=O)n1C1CCCCCC1,inhibition,[2],46.9% (active)
COc1ccc(OC)c(Cc2cnc3nc(N)nc(N)c3c2C)c1,inhibition,[1],66.8% (active)
same,inhibition,PEG-3 [3],88.7%
same,inhibition,PEG-3 [4],86.7%
CSc1nc(N)c(C#N)c(-c2ccccc2Cl)c1C#N,inhibition,[1],70.6% (active)
CCCc1cc(=O)n2[nH]c(C)c(-c3ccc(Cl)cc3)c2n1,inhibition,[1],51.5% (active)
same,inhibition,PEG-3 [3],94%
same,inhibition,PEG-3 [4],88.7%
Cc1ccc(-c2nc3ccccc3[nH]2)cc1NC(=O)c1sc2ccccc2c1Cl,inhibition,[1],-5.64% (inactive)
CCOC(=O)C(C(=O)c1ccccc1)C(c1ccccc1)c1nccc2ccccc12 (configuration not stated),inhibition,[2],14.4% (inactive)
COc1ccc(-c2ccc(CN3C(CC(C)C)C(=O)N(Cc4cn(CC5CCCCC5)nn4)CCS3(=O)=O)cc2)cn1 (configuration not stated),inhibition,[2],36.1% (inactive)
CCn1cc(CN2CCC(C(=O)Nc3cccc(-c4cccc(Cl)c4)c3)CC2)cn1,inhibition,[1],94.5% (active)
same,inhibition,PEG-3 [3],99.1%
same,inhibition,PEG-3 [4],98.3%
CNC(=O)c1ccsc1NC(=O)c1ccc(S(=O)(=O)N2CCc3ccccc32)cc1,inhibition,[1],52.4% (active)
same,inhibition,PEG-3 [3],65%
same,inhibition,PEG-3 [4],63.5%
Cc1ccc(OCC(=O)c2cc(C)n(Cc3ccco3)c2C)c([N+](=O)[O-])n1,inhibition,[1],71.5% (active)
same,inhibition,[11],64.6% (active)
same,inhibition,[12],82.9% (active)
same,inhibition,PEG-3 [3],58%
same,inhibition,PEG-3 [4],62.9%
same,inhibition,Rat fibroblasts (CREF) [9],-20.4%
same,inhibition,Rat fibroblasts (CREF) [10],-12.2%
